Reference: paper PMC5540273 (PLoS ONE, 2017)

Tests used:
Settings in all cases: concentration: 1 μM, replicates: in singlicate; n = 1
DDR2 = tested on: DDR2
DLK = tested on: T1, DLK
T1 construct: gene MAP3K12

DMPK2 = tested on: T2, DMPK2
T2 construct: gene CDC42BPG

DMPK = tested on: DMPK
DRAK1 = tested on: T3, DRAK1
T3 construct: gene STK17A

DRAK2 = tested on: T4, DRAK2
T4 construct: gene STK17B

DYRK1A = tested on: DYRK1A
DYRK1B = tested on: DYRK1B
DYRK2 = tested on: DYRK2
EGFR = tested on: EGFR
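Note: KINOMEscan kinase panel screen.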

SMILES	%Inh (DDR2) [%]	%Inh (DLK) [%]	%Inh (DMPK2) [%]	%Inh (DMPK) [%]	%Inh (DRAK1) [%]	%Inh (DRAK2) [%]	%Inh (DYRK1A) [%]	%Inh (DYRK1B) [%]	%Inh (DYRK2) [%]	%Inh (EGFR) [%]
CCn1c(-c2ccncc2)nc2cnccc21 [SB-735216]	7	0	0	0	0	2	4	2	17	0
CN1c2ccc(-c3ccc(C(=O)NCCO)cc3)cc2-c2[nH]ncc2S1(=O)=O	0	29	7	0	24	29	47	49	31	0
COc1cc2ncnc(Nc3ccc(OCc4ccccc4Br)c(Cl)c3)c2cc1OC.Cl [GI261590]	18	3	7	0	9	0	10	0	0	99.9
Cc1cccc(-c2nc(Nc3ccc4[nH]nnc4c3)c3ccccc3n2)n1 [GW867587]	37	0	0	0	0	0	0	0	26	0
COc1ccc(NC(=O)Nc2ccc(C)c(-c3ccc(C(=O)Nc4ccncc4)cc3)c2)cc1 [GSK1398475]	44	0	6	0	5	8	2	0	6	33
